Source: PubChem BioAssay (NCATS)
Inconclusive results are not listed. Unmarked numbers belong to inactive results. The call rests on the fitted dose curve; in most records, active means well fitted cell-killing curve with a large enough effect; inconclusive means small, poorly fitted or top-dose-only effect; inactive means flat fitted curve, though single readings scatter.

test: NCATS anti-infectives library activity on HEK293 viability as a counter-qHTS vs the C. elegans viability qHTS (AID 1745854); conditions: HEK293 viability counter-screen; series mostly up to 41.8 µM; activity change, negative = cytotoxicity: at the top concentration;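 further: HEK293 cells exposed to compounds for 24 hr before the viability read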
In short: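 Cytotoxicity in human HEK293 cells is measured by ATP-dependent CellTiter-Glo luminescence following a 24 hr incubation with titrated library compounds at 37C. Top final concentration is 41.7 uM.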
On the % scale 0 is the no-effect control and ±100 the full control effect.

SMILES	activity change, negative = cytotoxicity [%]
CO[C@H]1C[C@@H]2CC[C@@H](C)[C@@](O)(O2)C(=O)C(=O)N2CCCC[C@H]2C(=O)O[C@H]([C@@H](C)C[C@@H]2CC[C@@H](O)[C@H](OC)C2)CC(=O)[C@H](C)/C=C(\C)[C@@H](O)[C@@H](OC)C(=O)[C@H](C)C[C@H](C)/C=C/C=C/C=C/1C	-6.54
COc1cccc(N2CCN(C3=Nc4c(F)cccc4[C@H](CC(=O)O)N3c3cc(C(F)(F)F)ccc3OC)CC2)c1	-3.24
Cn1nc(C(C)(C)C)cc1C(=O)N[C@@H](Cc1cccc(Cl)c1)C(=O)NCC#N	-6.57
Cc1cnc(-c2ccccc2C(C)C)nc1NCc1ccc(-n2ccnn2)cc1	-18.8
COc1cc(C[C@H]2C(=O)OC[C@@H]2Cc2ccc(OC)c(OC)c2)ccc1O	-26.7
O=C(NC[C@H]1CN(c2ccc(N3CCOCC3=O)cc2)C(=O)O1)c1ccc(Cl)s1	7.46
